Test results published in PubChem BioAssay (EPA / NIEHS).
The source made the active and inactive calls. The calls were made as follows: active = hit-call score of the fitted dose curve at least 0.9, where 1 is the maximum; inactive = score below 0.9.

Key:
[1] = ATG_E_Box_CIS: Attagene CIS-FACTORIAL HepG2 Assay for human Enhancer Box (E-box) (AID 2282936); conditions: HepG2 E-box cis-reporter transcription, actives raise or lower the signal
In short: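 Fluorescent reporter fragments separated by capillary electrophoresis gave the signal; mRNA came from HepG2 cells transfected with cis-element reporters and treated 24 h. Curves fitted bidirectionally relative to DMSO controls.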

[2] = ATG_M_61_CIS: Attagene CIS-FACTORIAL HepG2 Assay for M61 Transcription Factor (Internal Marker) (AID 2282937); conditions: HepG2 Attagene CIS-FACTORIAL M61 internal marker reporter; actives raise or lower the signal
In short: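 Endogenous transcription factor activity in HepG2 is read through transiently transfected cis-element reporter units. After 24 h dosing, RNA undergoes reverse transcription, PCR and primer extension with 6-FAM before capillary electrophoresis; DMSO-referenced bidirectional fit.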

[3] = ATG_EGR_CIS: Attagene CIS-FACTORIAL HepG2 Assay for human Early Growth Response 1 (EGR1) (AID 2282938); conditions: HepG2 Attagene CIS-FACTORIAL EGR reporter mRNA; actives raise or lower the signal
In short: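 Activity is taken as induction or loss of reporter mRNA versus DMSO, fitted bidirectionally. Transcripts from cis-regulated reporter units in transiently transfected HepG2 were measured after 24 h by RT-PCR with capillary electrophoresis.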

[4] = ATG_Ets_CIS: Attagene CIS-FACTORIAL HepG2 Assay for human Erythroblast Transformation Specific (ETS) (AID 2282941); conditions: HepG2 ETS cis-reporter transcription, actives raise or lower the signal
In short: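 RT-PCR/capillary electrophoresis fluorescence read-out of reporter mRNA; HepG2 transient multi-reporter transfection; 24 h compound exposure; gain or loss of signal fitted bidirectionally relative to DMSO.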

[5] = target: Hepatocyte nuclear factor 3-beta (Homo sapiens) (UniProt Q9Y261); test: ATG_FoxA2_CIS: Attagene CIS-FACTORIAL HepG2 Assay for human Forkhead box A2 (FOXA2) (AID 2282942); conditions: HepG2 cis-reporter transcription factor activity, 24 h; actives raise or lower the signal
In short: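 Reporter transcript induction is measured by fluorescence after capillary electrophoresis of RT-PCR products from HepG2 cells exposed 24 h. Cis-regulated reporter units report endogenous factor activity; curves fitted both directions against DMSO.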

[6] = ATG_FoxO_CIS: Attagene CIS-FACTORIAL HepG2 Assay for human Forkhead box O (FoxO) (AID 2282943); conditions: HepG2 Attagene cis-reporter, FoxO element, mRNA; actives raise or lower the signal
In short: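 HepG2, transient MRTU transfection (cis element, endogenous TFs). Dose 24 h. TriZol RNA → oligo(dT) RT → PCR → 6-FAM primer extension → HpaI cut → CE. Gain/loss vs DMSO.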

[7] = ATG_GATA_CIS: Attagene CIS-FACTORIAL HepG2 Assay for human GATA Binding Protein (AID 2282944); conditions: HepG2 GATA cis-element reporter, Attagene multiplex mRNA; actives raise or lower the signal
In short: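 Transient MRTU transfection, HepG2, 24 h compound exposure. Total RNA → oligo(dT) RT → PCR → 6-FAM primer extension → HpaI cut → CE. Bidirectional fit vs DMSO.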

[8] = ATG_GLI_CIS: Attagene CIS-FACTORIAL HepG2 Assay for human Zinc Finger Protein GLI1 (AID 2282945); conditions: HepG2, Attagene cis-factorial reporter mRNA, GLI element; actives raise or lower the signal
In short: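 Bidirectional curve fits relative to DMSO, using reporter mRNA levels from RT-PCR plus capillary electrophoresis. Cells were HepG2 transiently carrying cis-regulated reporter constructs, harvested 24 h after dosing.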

[9] = ATG_M_19_CIS: Attagene CIS-FACTORIAL HepG2 Assay for M19 Transcription Factor (Internal Marker) (AID 2282939); conditions: HepG2 Attagene CIS-FACTORIAL M19 internal marker reporter; actives raise or lower the signal
In short: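 Transfect HepG2 with MRTU reporter library → dose chemical, 24 h → isolate total RNA, reverse-transcribe with oligo(dT) → PCR, 6-FAM label, HpaI cut (2 h, 37 C) → capillary electrophoresis. Bidirectional fit vs DMSO.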

[10] = ATG_ERE_CIS: Attagene CIS-FACTORIAL HepG2 Assay for Estrogen Response Element (ERE) (AID 2282940); conditions: HepG2 ERE cis-reporter, Attagene RNA transcript; actives raise or lower the signal
In short: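 Transient MRTU transfection of human HepG2; cis-element promoters; 24 h dosing; total RNA → RT (oligo dT) → PCR → 6-FAM primer extension → HpaI digest → CE fluorescence. Bidirectional fit, DMSO baseline.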

Measured: AC50

Hepatocyte nuclear factor 3-beta (Homo sapiens), sequence (Q9Y261 whole entry, looked up): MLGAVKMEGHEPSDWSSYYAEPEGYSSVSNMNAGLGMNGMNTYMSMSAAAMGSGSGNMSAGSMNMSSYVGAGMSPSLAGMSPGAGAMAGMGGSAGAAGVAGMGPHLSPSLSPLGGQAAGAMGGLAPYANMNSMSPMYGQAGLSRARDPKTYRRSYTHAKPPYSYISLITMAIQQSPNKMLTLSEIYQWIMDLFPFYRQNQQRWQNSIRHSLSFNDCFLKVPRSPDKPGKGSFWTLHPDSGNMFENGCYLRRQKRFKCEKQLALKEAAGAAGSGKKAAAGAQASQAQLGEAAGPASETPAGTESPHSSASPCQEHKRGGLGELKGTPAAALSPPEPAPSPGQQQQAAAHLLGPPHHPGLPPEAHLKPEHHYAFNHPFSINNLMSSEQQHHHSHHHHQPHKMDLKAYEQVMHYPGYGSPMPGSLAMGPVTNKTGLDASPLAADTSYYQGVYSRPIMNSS

OCCOc1cccc(OCCO)c1
not listed: [9] | [10]
inactive: all other assays above

CC(C)[C@@H]1CC[C@@H](C)CC1=O
not listed: [4] | [9] | [10]
inactive: all other assays above

C=CC(C)(O)CCC=C(C)CCC=C(C)C (configuration not stated)
active: [1] 131 µM | [2] 166 µM | [3] 100 µM | [4] 164 µM
inactive: [5] | [6] | [7]

CCCCCCOC(=O)CCCCC
not listed: [4] | [10]
inactive: all other assays above

CC(=O)OCc1ccc2c(c1)OCO2
not listed: [4] | [9] | [10]
inactive: all other assays above

CCCCCCCCCOC(C)=O
not listed: [5] | [9]
inactive: all other assays above

CC(=O)[O][Al][O]C(C)=O
inactive: [1] | [2] | [3] | [10] | [6] | [7]

N#Cc1nc(Cl)c(Cl)c(Cl)c1Cl
inactive: [2] | [9]
active: [1] 5.53 µM | [3] 4.56 µM | [5] 6.82 µM | [6] 5.92 µM | [7] 3.71 µM | [8] 5.39 µM

CC(C)(C#N)c1cc(Cn2cncn2)cc(C(C)(C)C#N)c1
not listed: [9] | [10]
inactive: all other assays above

COc1cccc(OC)c1
not listed: [9] | [10]
inactive: all other assays above

CCCCO
not listed: [9] | [10]
inactive: all other assays above

Cc1c(N(C)C)c(=O)n(-c2ccccc2)n1C
not listed: [9]
inactive: all other assays above

O=C=NC1CCC(CC2CCC(N=C=O)CC2)CC1 (configuration not stated)
active: [1] 76.9 µM | [8] 174 µM
not listed: [9] | [10]
inactive: all other assays above

CC1(C)[C@H](C(=O)OCc2cccc(Oc3ccccc3)c2)[C@@H]1C=C(Cl)Cl
not listed: [9] | [10]
inactive: all other assays above

CCCC(=O)OCCC(C)CCC=C(C)C (configuration not stated)
not listed: [7] | [9] | [10]
inactive: all other assays above

Nc1cc([N+](=O)[O-])ccc1Cl
not listed: [4] | [5] | [10]
inactive: all other assays above

CCc1ccc(C=O)cc1
not listed: [4] | [10]
inactive: all other assays above

C=C(C)C(=O)OCCOC(=O)CC(C)=O
inactive: [2] | [9] | [4] | [5] | [6] | [8]

CCCCC[Si](OCC)(OCC)OCC
not listed: [1] | [10]
inactive: all other assays above

CCCCCCCCCCC(CO)CCCCCCCC (configuration not stated)
not listed: [1] | [10]
inactive: all other assays above

CCCCC/C=C/C=C/C=O
not listed: [1] | [7] | [10]
inactive: all other assays above

CC(CCO)CCCC(C)(C)O (configuration not stated)
not listed: [1] | [10]
inactive: all other assays above

FC1(F)C(F)(F)C(F)(F)C2(F)C(F)(C1(F)F)C(F)(F)C(F)(F)C1(F)C(F)(F)C(F)(F)C(F)(F)C(F)(F)C12F (configuration not stated)
not listed: [1] | [8] | [10]
inactive: all other assays above

CCCc1ccccc1O
not listed: [1] | [7] | [10]
inactive: all other assays above

CCCCCCCCCCCCN
inactive: [2] | [3] | [9] | [4] | [6] | [8]

Cc1ccc(Nc2ccc(O)c3c2C(=O)c2ccccc2C3=O)cc1
not listed: [1] | [10]
inactive: all other assays above

CCCCNC(=O)NS(=O)(=O)c1ccc(N)cc1
not listed: [1] | [10]
inactive: all other assays above

Cc1ccc2ccccc2n1
not listed: [1] | [7] | [10]
inactive: all other assays above

O=C(O)CCCCC1CCSS1 (configuration not stated)
not listed: [1] | [9]
inactive: all other assays above

CCCCCCCCCCCCN(CCCCCCCCCCCC)CCCCCCCCCCCC
not listed: [1] | [10]
inactive: all other assays above

CCN(CC)c1ccc2c(-c3ccccc3C(=O)O)c3ccc(=[N+](CC)CC)cc-3oc2c1
active: [3] 135 µM
not listed: [1] | [5] | [9]
inactive: all other assays above

Cc1ccc(C(=O)c2cc(O)c(O)c([N+](=O)[O-])c2)cc1
not listed: [1] | [5] | [10]
inactive: all other assays above

CC(C)(C)C(=O)c1ccccc1
not listed: [1] | [7] | [10]
inactive: all other assays above

Cc1ccc2n[nH]nc2c1
not listed: [1] | [9] | [10]
inactive: all other assays above

O=[N+]([O-])c1ccc(Nc2ccc(Nc3ccccc3)c(S(=O)(=O)O)c2)c([N+](=O)[O-])c1
active: [3] 100 µM
not listed: [1] | [5] | [10]
inactive: all other assays above

O=C(Oc1ccccc1)c1ccc(O)cc1
not listed: [1] | [10]
inactive: all other assays above

CCCCc1ccc(N)cc1
active: [10] 29.6 µM
not listed: [1] | [3]
inactive: all other assays above

CCCCCCCCCCCCOCCO
active: [5] 47.6 µM | [6] 56.6 µM | [8] 60.7 µM
not listed: [1] | [10]
inactive: all other assays above

O=C(O)COCCN1CCN(C(c2ccccc2)c2ccc(Cl)cc2)CC1 (configuration not stated)
active: [10] 18.8 µM
not listed: [1] | [5] | [8]
inactive: all other assays above

O=C1CCc2ccccc2O1
not listed: [1] | [3]
inactive: all other assays above

COC(=O)C1=C(C)NC(C)=C(C(=O)OCCN(C)Cc2ccccc2)C1c1cccc([N+](=O)[O-])c1 (configuration not stated)
active: [8] 99.5 µM
not listed: [1]
inactive: all other assays above

CSc1nc(NC2CC2)nc(NC(C)(C)C)n1
not listed: [1] | [10]
inactive: all other assays above

CCCCCNCCCCC
not listed: [1] | [4] | [10]
inactive: all other assays above

CC(C)C(C)(C)C(C)(C)C(C)(C)S
not listed: [1]
inactive: all other assays above

O=CCCc1ccccc1
not listed: [1] | [9] | [10]
inactive: all other assays above

CCN(CC)c1ccc(C(=C2C=CC(=[N+](CC)CC)C=C2)c2ccc(S(=O)(=O)O)cc2S(=O)(=O)[O-])cc1
not listed: [1] | [10]
inactive: all other assays above

CC(CN1c2ccccc2Sc2ccccc21)N(C)C (configuration not stated)
active: [3] 25.2 µM
not listed: [1] | [4] | [10]
inactive: all other assays above

O=C(O)CN(CCN(CC(=O)O)CC(=O)O)CCN(CC(=O)O)CC(=O)O
not listed: [1] | [9] | [10]
inactive: all other assays above

NC(=O)Nc1ccc(Cl)cc1
not listed: [1] | [9]
inactive: all other assays above

O=C(O)c1cn(C2CC2)c2cc(N3CCNCC3)c(F)cc2c1=O
not listed: [1] | [5]
inactive: all other assays above

CCCCCOC(=O)CCC
not listed: [1] | [3] | [10]
inactive: all other assays above

Nc1ccc(S(N)(=O)=O)cc1
inactive: [2] | [9] | [4] | [5] | [6] | [7]

O=C1NC(=O)c2ccccc21
not listed: [1] | [10]
inactive: all other assays above

COc1c(Cl)c(Cl)c(Cl)c(Cl)c1Cl
not listed: [1] | [9] | [10]
inactive: all other assays above

CCCCCCCCCCCCCCCC(=O)OC[C@H](O)[C@H]1OC(=O)C(O)=C1O
active: [5] 159 µM
not listed: [1] | [9]
inactive: all other assays above

CC(=O)OCCC(C)CC(C)(C)C (configuration not stated)
not listed: [1] | [10]
inactive: all other assays above
